Calls of active or inactive are those of the source. Unless noted, no rule for the calls is given here.
Columns and labels:
[1] = compound effects on lung adenocarcinoma cell viability – A549, calcein-AM fluorescence, 48 h, basal, profiling panel (AID 1162); conditions: higher = more signal; also: test concentration not given here
[2] = compound effects on differentiated 3T3-L1 adipocyte viability – cell-based, 3T3-L1 adipocytes, calcein-AM fluorescence, 48 h, basal, profiling panel (AID 1163); conditions: 3T3-L1 adipocytes viability, higher = more signal; also: test concentration not given here
[3] = compound effects on hepatocellular carcinoma cell viability – HepG2, calcein-AM fluorescence, 48 h, basal, profiling panel (AID 1164); conditions: higher = more signal; also: test concentration not given here
[4] = compound effects on multiple myeloma cell viability – MM1S, calcein-AM fluorescence, 48 h, basal, profiling panel (AID 1165); conditions: higher = more signal; also: test concentration not given here
[5] = calcein-AM signal in unstimulated myeloma cells – cell-based, calcein-AM fluorescence, 48 h, PK04 Diversity Set, profiling panel (AID 1166); conditions: RPMI8226 myeloma viability, higher = more signal;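 also: cells grown under basal conditions without added stimulus; test concentration not given here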
[6] = JC-1 mitochondrial signal, unstimulated HepG2 cells – cell-based, JC-1 fluorescence, 24 h, 100 nL compound, profiling panel (AID 1167); conditions: HepG2 mitochondrial potential, higher = more signal; also: test concentration not given here
[7] = JC-1 mitochondrial signal, unstimulated adipocytes – cell-based, JC-1 fluorescence, 3T3-L1 adipocytes, 24 h, 100 nL compound, profiling panel (AID 1168); conditions: JC-1 mitochondrial fluorescence, higher = more signal, called active from +8 up or from −8 down; also: test concentration not given here
[8] = JC-1 mitochondrial signal, unstimulated myeloma cells – cell-based, JC-1 fluorescence, RPMI8226, 24 h, 100 nL compound, profiling panel (AID 1169); conditions: JC-1 mitochondrial potential fluorescence, higher = more signal; also: test concentration not given here
[9] = JC-1 mitochondrial signal, unstimulated MM1S myeloma – cell-based, JC-1 fluorescence, 24 h, 100 nL compound, profiling panel (AID 1170); conditions: MM1S mitochondrial potential, higher = more signal; also: test concentration not given here
[10] = resazurin metabolic signal in A549 cells – cell-based, resazurin fluorescence, 24 h, PK04 Diversity Set, profiling panel (AID 1171); conditions: A549 viability, higher = more signal, called active from +8 up or from −8 down; also: test concentration not given here
[11] = resazurin metabolic signal in HepG2 cells – cell-based, resazurin fluorescence, 24 h, PK04 Diversity Set, profiling panel (AID 1172); conditions: HepG2 viability, higher = more signal; also: test concentration not given here
[12] = budding yeast growth changes without added modifier – OD600, strain BY4716, 24 h, basal condition, primary screen (AID 1173); conditions: S. cerevisiae BY4716 growth, OD600, 24 h; higher = more signal, called active from +8 up or from −8 down
[13] = viability profiling in MM1S myeloma cells – cell-based, resazurin fluorescence, basal, 24 h, PK04 Diversity Set, profiling panel (AID 1174); conditions: higher = more signal, called active from +8 up or from −8 down; also: test concentration not given here
[14] = target: Dihydroorotate dehydrogenase (quinone), mitochondrial (Plasmodium falciparum (isolate 3D7)) (UniProt Q08210); assay: inhibition of P. falciparum DHODH – biochemical, C-terminal His tag, absorbance 600 nm, primary screen (AID 1175); conditions: PfDHODH enzyme, DCIP absorbance 600 nm; higher = more signal, called active from +8 up or from −8 down;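 also: recombinant parasite enzyme with a five histidine tag at its C terminus; test concentration not given here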
[15] = inhibition of PAO1 biofilm formation – strain PAO1, LB-PBS medium, absorbance 600 nm, primary screen (AID 1176); also: test concentration not given here; conditions: P. aeruginosa PAO1 growth/biofilm, A600, 12 h; higher = more signal
[16] = growth modulation of vineyard yeast isolate – strain RM11-1a, OD600, basal, 24 h, primary screen (AID 1177);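 also: cultures grown under basal conditions with no added stressor; test concentration not given here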; conditions: S. cerevisiae RM11-1a growth, OD600, 24 h; higher = more signal, called active from +8 up or from −8 down
[17] = growth of efflux-deficient E. coli DRC39 – strain DRC39, OD650, 24 h, E. coli filamentation inducers, primary screen (AID 1178);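 also: growth measured as culture turbidity by optical density at 650 nm; test concentration not given here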; conditions: E. coli DRC39 acrAB, higher = more signal, called active from +8 up or from −8 down
[18] = growth of efflux-deficient E. coli DRC39 – strain DRC39, OD650, 48 h, E. coli filamentation inducers, primary screen (AID 1179);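 also: screen aims at cell division blockers that make cells filament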; conditions: E. coli DRC39 delta-acrAB growth, higher = more signal, called active from +8 up or from −8 down
[19] = viability profiling in RPMI8226 myeloma cells – cell-based, resazurin fluorescence, basal, 24 h, PK04 Diversity Set, profiling panel (AID 1180); conditions: higher = more signal;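 also: RPMI8826 multiple myeloma cell line at 5000 cells per well; test concentration not given here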
[20] = target: E3 ubiquitin-protein ligase XIAP (Homo sapiens) (UniProt P98170); assay: small molecules binding XIAP protein – biophysical, small-molecule microarray, fluorescence 635 nm, primary screen (AID 1181); conditions: higher = more signal;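 also: score merges 667 nm emission and signal to noise over triplicate slides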
E3 ubiquitin-protein ligase XIAP (Homo sapiens), sequence (P98170 whole entry, looked up): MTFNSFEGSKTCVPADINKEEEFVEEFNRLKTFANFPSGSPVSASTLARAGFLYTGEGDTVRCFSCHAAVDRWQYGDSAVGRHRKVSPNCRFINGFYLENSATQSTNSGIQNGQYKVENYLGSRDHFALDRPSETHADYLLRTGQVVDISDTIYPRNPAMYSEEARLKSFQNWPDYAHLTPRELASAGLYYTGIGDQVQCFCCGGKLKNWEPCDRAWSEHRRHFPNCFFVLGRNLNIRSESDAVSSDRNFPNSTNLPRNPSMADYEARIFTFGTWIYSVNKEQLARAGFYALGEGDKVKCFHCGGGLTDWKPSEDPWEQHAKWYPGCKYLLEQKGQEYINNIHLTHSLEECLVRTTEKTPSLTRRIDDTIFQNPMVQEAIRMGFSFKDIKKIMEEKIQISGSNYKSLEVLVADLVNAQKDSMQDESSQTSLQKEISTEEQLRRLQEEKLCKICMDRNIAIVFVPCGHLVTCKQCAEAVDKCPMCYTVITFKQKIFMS

Dihydroorotate dehydrogenase (quinone), mitochondrial (Plasmodium falciparum (isolate 3D7)), sequence (Q08210 whole entry, looked up): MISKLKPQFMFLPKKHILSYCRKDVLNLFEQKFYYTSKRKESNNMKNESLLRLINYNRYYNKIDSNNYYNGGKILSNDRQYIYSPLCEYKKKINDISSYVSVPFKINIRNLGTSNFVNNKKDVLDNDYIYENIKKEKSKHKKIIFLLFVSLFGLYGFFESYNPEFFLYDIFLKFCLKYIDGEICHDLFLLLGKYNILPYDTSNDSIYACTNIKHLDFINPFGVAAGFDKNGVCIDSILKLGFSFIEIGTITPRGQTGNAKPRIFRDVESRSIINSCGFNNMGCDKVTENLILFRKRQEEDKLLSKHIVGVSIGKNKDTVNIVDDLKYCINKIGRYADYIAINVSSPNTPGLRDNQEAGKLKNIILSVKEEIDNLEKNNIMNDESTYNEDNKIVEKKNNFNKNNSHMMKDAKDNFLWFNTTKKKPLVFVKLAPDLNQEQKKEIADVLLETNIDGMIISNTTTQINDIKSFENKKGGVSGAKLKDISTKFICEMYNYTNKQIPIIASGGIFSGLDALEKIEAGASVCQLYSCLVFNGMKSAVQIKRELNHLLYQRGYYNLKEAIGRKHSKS

Compound	z-score [1]	z-score [2]	z-score [3]	z-score [4]	z-score [5]	z-score [6]	z-score [7]	z-score [8]	z-score [9]	z-score [10]	z-score [11]	z-score [12]	z-score [13]	composite z-score [14]	z-score [15]	z-score [16]	z-score [17]	z-score [18]	z-score [19]	composite z-score [20]
C=C(CCCC)C(=O)CC[C@@H](OC(=O)c1cccnc1)c1ccccc1OCCO	-0.528	0.101	-0.14	-3.21	-2.92	0.0547	0.361 (inactive)	-0.754	-1.33	0.335 (inactive)	0.0748	-3.02 (inactive)	-1.22 (inactive)	-2.63 (inactive)	-0.153 (inactive)	0.231 (inactive)	0.604 (inactive)	0.448 (inactive)	-2.39	0.0325
C=CCOC(=O)[C@@H]1[C@H]2C(=O)O[C@H](c3ccccc3)[C@H](c3ccccc3)N2[C@H](c2ccc(OCCOC(=O)[C@H]3C[C@H]4C(=O)N[C@@H](CCCC[N+](C)(C)C)C(=O)N4[C@H]3c3ccc(O)cc3)cc2)[C@@]12C(=O)Nc1ccc(I)cc12	-0.105	-1.19	-0.591	-0.477	-0.362	-2.03	0.178 (inactive)	-0.275	-1.13	-0.173 (inactive)	-0.792	1.47 (inactive)	-0.706 (inactive)	-0.353 (inactive)	2.01 (inactive)	2.12 (inactive)	-0.877 (inactive)	-1.37 (inactive)	-0.578	0.0623
C[C@H]1C2=C3C(CC[C@H]4C(OCc5ccc(F)cc5C(F)(F)F)OC[C@](C)([C@@H]34)N(C(=O)OC(C)(C)C)C2)C(CO)C1CO (stereo not given in full)	-1.49	-0.723	-0.907	-3.22	-4.68	-0.987	-1.13 (inactive)	-0.522	0.0495	-0.629 (inactive)	-1.49	0.964 (inactive)	-2.08 (inactive)	-0.108 (inactive)	2.31 (inactive)	1.04 (inactive)	-1.36 (inactive)	-0.895 (inactive)	-1.62	0.147
CC(=O)NCCCC[C@@H]1NC(=O)[C@@H]2C[C@H](C(=O)O)[C@H](c3ccc(O)cc3)N2C1=O	0.0665	0.384	-0.552	0.421	-0.105	-1.14	-0.352 (inactive)	0.667	0.237	-0.179 (inactive)	-0.253	0.929 (inactive)	0.699 (inactive)	0.435 (inactive)	-0.819 (inactive)	0.88 (inactive)	0.0763 (inactive)	-0.301 (inactive)	0.517	-0.0796
C=C(COC)/C(=C/C[C@@H](OC(=O)c1ccncc1)c1ccc(OCCO)cc1)c1cnc2ccccc2c1	0.101	1.48	-0.0465	-0.289	-0.594	1.86	-0.892 (inactive)	0.674	0.464	0.549 (inactive)	0.564	-1.17 (inactive)	0.354 (inactive)	-6.09 (inactive)	-0.0221 (inactive)	-0.0819 (inactive)	0.595 (inactive)	0.436 (inactive)	0.621	0.0566
Cc1ccc(S[C@]2(C(=O)O)CC(=O)N(Cc3ccccc3Cl)[C@@H]2c2ccc(CO)cc2)cc1	0.322	0.152	-0.0394	-0.217	-1.44	-0.0706	-0.672 (inactive)	-0.509	1.37	-0.462 (inactive)	-0.739	-0.399 (inactive)	-0.465 (inactive)	0.0962 (inactive)	1.42 (inactive)	0.573 (inactive)	0.21 (inactive)	0.224 (inactive)	0.148	-0.0749
CCOC(=O)C1=CC[C@@H](c2ccc([N+](=O)[O-])cc2)N(S(=O)(=O)c2ccc(C)cc2)[C@H]1c1ccccc1	-0.143	-0.786	0.239	-0.767	-0.281	2.35	-0.233 (inactive)	1.21	-1.25	0.807 (inactive)	0.468	2.52 (inactive)	0.541 (inactive)	0.914 (inactive)	0.229 (inactive)	0.901 (inactive)	-0.72 (inactive)	-0.445 (inactive)	0.546	-0.124
COc1ccc([Si](C)(C)[C@H]2[C@H](CCn3cc([C@H](O)c4ccccc4)nn3)O[C@@]3(C(=O)N(Cc4ccc(N5CCC5=O)cc4)c4ccccc43)[C@@H]2C)cc1	0.399	1.19	-0.541	-0.695	-0.412	0.411	-0.391 (inactive)	-0.445	-0.202	-0.869 (inactive)	-0.225	0.309 (inactive)	-0.771 (inactive)	0.65 (inactive)	0.401 (inactive)	1.07 (inactive)	0.0302 (inactive)	-0.422 (inactive)	-0.0897	-0.022
[N-]=[N+]=NCc1ccccc1C[C@@]1(C(N)=O)N=C(c2ccc(OCCCO)cc2)O[C@@H]1c1ccccc1CN=[N+]=[N-]	0.703	-0.323	1.42	-1.25	-3.08	1.18	-0.301 (inactive)	-1.1	-0.422	-0.136 (inactive)	0.717	-1.43 (inactive)	-0.833 (inactive)	-11.6 (active)	0.261 (inactive)	0.835 (inactive)	0.178 (inactive)	0.041 (inactive)	0.0178	0.0049
COC(=O)[C@@]1(Cc2ccccc2)[C@H]2c3cc(C(=O)N4CCCC4)n(C[C@H](O)CO)c3C[C@H]2CN1C(=O)c1ccccc1	-1.11	-0.154	0.0709	0.37	0.302	0.438	-0.128 (inactive)	-0.0296	-0.3	-0.63 (inactive)	-0.476	1.08 (inactive)	-0.688 (inactive)	0.355 (inactive)	0.0818 (inactive)	0.267 (inactive)	-0.685 (inactive)	-0.299 (inactive)	-0.746	-0.099
COC(=O)[C@@]1(Cc2ccccc2)[C@H]2c3cc(C(=O)N4CCCC4)n(Cc4ccsc4Br)c3C[C@H]2CN1C(=O)c1ccccc1	-0.991	0.213	-0.248	-1.54	-3.59	1.6	-0.205 (inactive)	-0.804	-1.23	-0.9 (inactive)	-1.08	0.666 (inactive)	-0.686 (inactive)	-0.876 (inactive)	-0.0703 (inactive)	1.15 (inactive)	-0.28 (inactive)	0.139 (inactive)	-3.12	0.218
COc1ccc(CCNC(=O)[C@@]2(Sc3ccc(C)cc3)CC(=O)N(Cc3cc(C(F)(F)F)cc(C(F)(F)F)c3)[C@@H]2c2ccc(CO)cc2I)cc1	0.154	-0.208	0.0649	-1.46	-1.96	-1.08	-0.208 (inactive)	-0.165	-2.1	0.469 (inactive)	0.872	-3.6 (inactive)	-2.46 (inactive)	-0.988 (inactive)	0.723 (inactive)	-1.33 (inactive)	0.232 (inactive)	0.214 (inactive)	-1.61	-0.291
COc1cc(CO)cc(I)c1O[C@H]1C=C(C(=O)NCCO)C[C@@H](N(Cc2ccc(F)cc2)C(=O)C2CCCO2)[C@@H]1O (stereo not given in full)	0.656	0.284	0.364	0.87	0.577	1.04	0.195 (inactive)	-0.899	0.578	-0.409 (inactive)	0.266	-1.96 (inactive)	0.695 (inactive)	-0.737 (inactive)	0.507 (inactive)	-0.254 (inactive)	2.94 (inactive)	2.03 (inactive)	0.562	-0.165
O=C1O[C@@H](c2ccccc2)[C@@H](c2ccccc2)N2[C@@H](c3ccc(O)cc3)[C@]3(C(=O)Nc4ccccc43)[C@@H](C(=O)Nc3nc4ccccc4s3)[C@H]12	-2.07	0.353	-1.49	-3.37	-4.55	-3.64	0.169 (inactive)	-1.23	-1.76	-1.9 (inactive)	-1.66	-0.505 (inactive)	-3.11 (inactive)	0.162 (inactive)	2.43 (inactive)	0.72 (inactive)	-0.0021 (inactive)	0.251 (inactive)	-4.69	-0.0045
C=C(/C(=C/C[C@@H](OC(=O)c1ccncc1)c1ccccc1OCCO)c1cc(C(=O)OC)ccc1OC)C(C)C	1.36	0.38	0.92	-3.25	-2.11	2.74	-0.158 (inactive)	0.00511	-1.71	-0.108 (inactive)	-0.0182	-0.0905 (inactive)	-0.9 (inactive)	-1.82 (inactive)	0.424 (inactive)	-0.0487 (inactive)	0.315 (inactive)	0.227 (inactive)	-0.722	0.153

Source: PubChem BioAssay
